The text below walks through data of PubChem BioAssay (EPA / NIEHS).

More than one record can exist for a structure, and the calls need not agree. Activity calls are given as the source filed them. The calls were made as follows: active = hit-call score of the fitted dose curve at least 0.9, where 1 is the maximum; inactive = score below 0.9.

A short description of this assay: ATG_M_61_CIS: Attagene CIS-FACTORIAL HepG2 Assay for M61 Transcription Factor (Internal Marker) (AID 2282937). Conditions: HepG2 Attagene CIS-FACTORIAL M61 internal marker reporter; actives raise or lower the signal. The procedure:
ATG_CIS is a cell-based, multiplexed-readout assay that uses HepG2, a human liver cell line, with measurements taken at 24 hours after chemical dosing in a 24-well plate.ATG_M_61_CIS is one of 52 assay component(s) measured or calculated from the ATG_CIS assay. It is designed to make measurements of mRNA induction, a form of inducible reporter, as detected with fluorescence intensity signals by Reverse transcription polymerase chain reaction (RT-PCR) and Capillary electrophoresis technology.Data from the assay component ATG_M_61_CIS was analyzed into 1 assay endpoint. This assay endpoint, ATG_M_61_CIS, was analyzed with bidirectional fitting relative to DMSO as the negative control and baseline of activity. Using a type of inducible reporter, measures of mRNA for gain or loss-of-signal activity can be used to understand the background control at the transcription factor-level as they relate to the gene . Furthermore, this assay endpoint can be referred to as a secondary readout, because this assay has produced multiple assay endpoints where this one serves a background control function. To generalize the intended target to other relatable targets, this assay endpoint is annotated to the background measurement intended target family, where the subfamily is internal marker.
Human liver HepG2 cells are transiently transfected with multiple reporter transcription units (MRTUs) in 6-well plates using FuGene 6 reagent (Roche; 3 ml FuGene/1 mg DNA). The MRTU constructs are regulated by a cis-regulating element (promoter). […] A major difference between the CIS and TRANS system is that in CIS activities of endogenous TFs are measured, whereas the TRANS assay evaluates changes in activities of exogenous, chimeric NR-Gal4 proteins. […] At the end of 24 hour incubation, total RNA was isolated using TriZol reagent (Invitrogen). The isolated RNA is then reverse-transcribed using oligo(dT) primer and Mo-MLV reverse transcriptase (Invitrogen) with DNAse I (Ambion) treatment for 30 min. The one-tenth of the produced cDNA was amplified by PCR using Taq DNA polymerase (Invitrogen) and two reporter sequence-specific primers. The PCR products were fluorescently labeled by primer extension with 6-arboxyfluorescein (6-FAM) 5'-labeled reporter sequence-specific primer (2 min at 95 C, 20 s at 68 C and 10 min at 72 C) and these products were digested with 5U of HpaI (New England Biolabs) for 2h at 37 C. The fragments were purified using Qiaquick PCR columns (Qiagen), analyzed on an ABI 3130xL genetic analyzer (Applied Biosystems) with peak positions identified by using a set of X-rhodamine (ROX)-labeled MapMarker1000 molecular weight standards (BioVentures). The raw capillary electrophoresis data was processed using Attagraph software (Attagene).
As to `Oc1c(I)cc(I)cc1I`, the outcome was inactive. Still for that read-out and setting: as for `CC(C)c1cccc(C(C)C)c1O`, the entry is “inactive”.

`COP(=S)(OC)Oc1cc(Cl)c(Cl)cc1Cl`: the compound was called inactive.

Take `O=C(O)C(F)(F)C(F)(F)C(F)(F)C(F)(F)C(F)(F)C(F)(F)C(F)(F)C(F)(F)C(F)(F)C(F)(F)F`: the AC50 was 76.2 µM (active) and the result was inactive. In the case of `O=C(Nc1ccc2[nH]ccc2c1)c1cc2cc(F)ccc2n1Cc1cccc(F)c1`, the compound was classed as inactive. Still for that read-out and setting: under `Cc1ccccc1C(=O)Nc1cccc(OC(C)C)c1` stands “inactive”; under `COS(=O)(=O)c1ccc(C)cc1`, “inactive”; under `CCc1ccccc1C`, “inactive”. On the same count and under the same terms, under `O=C1CCCN1` stands “inactive”; under `CCC(=O)C(CC(C)N(C)C)(c1ccccc1)c1ccccc1` (stereo not given), “inactive”. As for `CCC[CH2][Sn]([Cl])([Cl])[Cl]`, the call was inactive. The same measure, in the same setting: under `CCCCCCCCC(=O)NCc1ccc(O)c(OC)c1` stands “inactive”; under `C[C@H]1O[C@@H](O[C@H]2[C@@H](O)C[C@H](O[C@H]3[C@@H](O)C[C@H](O[C@H]4CC[C@@]5(C)[C@H](CC[C@@H]6[C@@H]5CC[C@]5(C)[C@@H](C7=CC(=O)OC7)CC[C@]65O)C4)O[C@@H]3C)O[C@@H]2C)C[C@H](O)[C@@H]1O`, “inactive”; under `CC(Br)C(=O)O` (stereo not given), “inactive”.

For the compound `ClCc1ccccn1`, the outcome was inactive. Consider `CCCCOCCOC(C)=O`, for which the compound was called inactive. Same read-out and setting: under `C=C(C)C(=O)[O][Sn]([CH2]CCC)([CH2]CCC)[CH2]CCC` stands “inactive”; under `CC(C)(C)c1cc(O)ccc1O`, “inactive”; under `CCOC(=O)Nc1cccc(OC(=O)Nc2ccccc2)c1`, “inactive”. For the compound `CC(=O)OC(c1ccccc1)C(Cl)(Cl)Cl` (stereo not given), the compound was called inactive. On the same count and under the same terms, as for `Nc1ncc([N+](=O)[O-])s1`, the entry is “inactive”; as for `Nc1cccc2ccccc12`, “inactive”; as for `COP(=S)(OC)Oc1ccc(S(=O)(=O)N(C)C)cc1`, “inactive”. Regarding `CC(=O)C=C(C)C`, the compound was classed as inactive. On to `CCOP(=S)(OCC)SCCS(=O)(=O)CC`, for which the compound was called inactive. The same measure, in the same setting: under `Cc1cc(Cl)ccc1O[C@H](C)C(=O)O` stands “inactive”; under `O=C(Cl)c1ccc(Cl)cc1`, “inactive”. On to `CC(=[OH+])/C=C(/C)[O-].CC(=[OH+])/C=C(/C)[O-].CC(=[OH+])/C=C(/C)[O-].[Fe]`, for which the compound was classed as inactive. The same measure, in the same setting: under `O=P(O)(O)CN(CP(=O)(O)O)CP(=O)(O)O` stands “inactive”; under `Oc1ccc(-c2ccccc2)cc1`, “inactive”; under `Clc1ccc(C2(Cn3cncn3)CC(Br)CO2)c(Cl)c1` (stereo not given), “inactive”. Same read-out and setting: under `COP(=O)(OC)OC` stands “inactive”; under `O=C1C(Cl)=C(Cl)C(=O)c2ccccc21`, “inactive”.

As for `O=[N+]([O-])c1c(Cl)c(Cl)cc(Cl)c1Cl`, the call was inactive. As to `ClCC(Cl)CCl`, the call was inactive. `COc1cc(OC)nc(NC(=O)NS(=O)(=O)c2ncccc2C(=O)N(C)C)n1`: the result was inactive. Still for that read-out and setting: under `COc1cc2c(cc1OC)[C@@]13CCN4CC5=CCO[C@H]6CC(=O)N2[C@H]1[C@H]6[C@H]5C[C@H]43` stands “inactive”; under `O=S(=O)(c1ccc(Cl)cc1)c1ccc(Cl)cc1`, “inactive”. Consider `CCC(=O)c1ccccc1`, for which the call was inactive.
